In experiment [1] the target is Mitogen-activated protein kinase 3 (Homo sapiens) (UniProt P27361). To be noted: at 1 µM.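 Also: values are mean percent inhibition of MAPK3.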
Experiment [2] has as its target SRSF protein kinase 3 (Homo sapiens) (UniProt Q9UPE1). To be noted: at 0.1 µM.
The target is the same in experiment [3]. To be noted: at 1 µM.
The target in experiment [4] is Mitogen-activated protein kinase 14 (Homo sapiens) (UniProt Q16539). To be noted: at 0.1 µM.
Experiment [5] has the same target. As to conditions: at 1 µM.
The target in experiment [6] is Mitogen-activated protein kinase 11 (Homo sapiens) (UniProt Q15759). As to conditions: at 0.1 µM.
Experiment [7] shares this target. To be noted: at 1 µM.
Experiment [8] deals with T1, Mitogen-activated protein kinase 13 (Homo sapiens) (UniProt O15264).
T1 sequence (whole entry): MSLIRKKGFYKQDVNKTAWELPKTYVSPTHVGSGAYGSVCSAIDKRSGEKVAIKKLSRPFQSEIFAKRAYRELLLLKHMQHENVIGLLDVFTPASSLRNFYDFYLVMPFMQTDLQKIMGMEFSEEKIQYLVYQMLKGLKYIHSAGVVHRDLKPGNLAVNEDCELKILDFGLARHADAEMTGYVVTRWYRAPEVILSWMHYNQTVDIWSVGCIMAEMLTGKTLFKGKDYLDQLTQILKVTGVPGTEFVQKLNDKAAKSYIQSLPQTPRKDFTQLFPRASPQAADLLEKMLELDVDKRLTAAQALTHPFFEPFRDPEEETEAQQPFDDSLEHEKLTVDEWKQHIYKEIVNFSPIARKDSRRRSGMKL
To be noted: at 0.1 µM.

Experiment [9] addresses T1, Mitogen-activated protein kinase 13 (Homo sapiens). To be noted: at 1 µM.
For experiment [10], the target named is T2, Mitogen-activated protein kinase 12 (Homo sapiens) (UniProt P53778).
T2 sequence (whole entry): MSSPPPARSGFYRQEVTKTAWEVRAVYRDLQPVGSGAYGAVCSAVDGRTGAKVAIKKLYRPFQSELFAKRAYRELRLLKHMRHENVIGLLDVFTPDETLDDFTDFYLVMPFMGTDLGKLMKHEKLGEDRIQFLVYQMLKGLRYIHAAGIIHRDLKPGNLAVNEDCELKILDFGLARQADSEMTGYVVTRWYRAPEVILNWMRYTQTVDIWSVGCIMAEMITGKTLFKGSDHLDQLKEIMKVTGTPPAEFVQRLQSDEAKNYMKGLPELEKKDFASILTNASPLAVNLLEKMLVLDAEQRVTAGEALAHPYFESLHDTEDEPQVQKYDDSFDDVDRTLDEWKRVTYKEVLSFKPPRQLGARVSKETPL
To be noted: at 0.1 µM.

The target in experiment [11] is T2, Mitogen-activated protein kinase 12 (Homo sapiens). To be noted: at 1 µM.
For experiment [12], the target named is SRSF protein kinase 1 (Homo sapiens) (UniProt Q96SB4). To be noted: at 0.1 µM.
Experiment [13] has the same target. As to conditions: at 1 µM.
For experiment [14], the target named is Phosphatidylinositol 4,5-bisphosphate 3-kinase catalytic subunit alpha isoform (Homo sapiens) (UniProt P42336). As to conditions: at 0.1 µM.
Experiment [15] shares this target. To be noted: at 1 µM.
Experiment [16] deals with T3, Phosphatidylinositol 4,5-bisphosphate 3-kinase catalytic subunit delta isoform (Homo sapiens) (UniProt O00329).
T3 sequence (whole entry): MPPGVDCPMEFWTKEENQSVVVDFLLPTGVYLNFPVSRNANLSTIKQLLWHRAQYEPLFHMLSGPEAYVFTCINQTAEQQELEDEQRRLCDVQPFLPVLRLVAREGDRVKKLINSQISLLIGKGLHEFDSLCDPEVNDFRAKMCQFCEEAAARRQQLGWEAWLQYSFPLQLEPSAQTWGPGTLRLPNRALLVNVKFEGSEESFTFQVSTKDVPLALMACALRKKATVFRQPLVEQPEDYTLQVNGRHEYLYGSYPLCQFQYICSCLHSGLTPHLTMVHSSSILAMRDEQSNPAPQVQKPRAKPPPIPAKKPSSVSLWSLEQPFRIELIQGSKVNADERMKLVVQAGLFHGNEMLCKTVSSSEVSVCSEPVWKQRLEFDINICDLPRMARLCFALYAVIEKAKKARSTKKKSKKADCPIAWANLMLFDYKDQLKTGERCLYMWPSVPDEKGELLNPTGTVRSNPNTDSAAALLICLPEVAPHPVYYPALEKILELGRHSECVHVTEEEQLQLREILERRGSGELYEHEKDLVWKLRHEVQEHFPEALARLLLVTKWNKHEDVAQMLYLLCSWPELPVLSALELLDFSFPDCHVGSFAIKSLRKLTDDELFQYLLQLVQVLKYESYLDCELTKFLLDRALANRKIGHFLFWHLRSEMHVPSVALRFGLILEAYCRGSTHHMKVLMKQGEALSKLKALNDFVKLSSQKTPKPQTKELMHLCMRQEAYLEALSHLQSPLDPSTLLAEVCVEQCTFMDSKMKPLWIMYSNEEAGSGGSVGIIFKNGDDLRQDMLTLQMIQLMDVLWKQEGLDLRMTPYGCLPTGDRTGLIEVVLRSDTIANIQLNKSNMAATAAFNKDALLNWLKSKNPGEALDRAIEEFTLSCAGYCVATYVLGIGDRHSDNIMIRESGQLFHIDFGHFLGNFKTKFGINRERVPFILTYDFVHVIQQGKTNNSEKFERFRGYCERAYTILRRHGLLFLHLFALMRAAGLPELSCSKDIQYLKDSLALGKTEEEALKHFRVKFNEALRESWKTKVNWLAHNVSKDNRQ
To be noted: at 0.1 µM.

Experiment [17] concerns the target T3, Phosphatidylinositol 4,5-bisphosphate 3-kinase catalytic subunit delta isoform (Homo sapiens). To be noted: at 1 µM.
Experiment [18] deals with Phosphatidylinositol 4-kinase beta (Homo sapiens) (UniProt Q9UBF8). As to conditions: at 0.1 µM.
For experiment [19] the target is unchanged. To be noted: at 1 µM.
For experiment [20], the target named is Sphingosine kinase 1 (Homo sapiens) (UniProt Q9NYA1). To be noted: at 0.1 µM.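 Also: mean percent inhibition of SPHK1 activity, measured within the GSK PKIS screening panel.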

Drawing on ChEMBL document CHEMBL1961873, “Compounds: GSK PKIS; Assays: Nanosyn kinase panel” (2012), this text covers inhibition for seven compounds.

Structures are written as SMILES.

One may read the inhibition as the relative decrease from the control value, in per cent.

Sequence of Phosphatidylinositol 4,5-bisphosphate 3-kinase catalytic subunit alpha isoform (Homo sapiens) (P42336 whole entry, canonical isoform): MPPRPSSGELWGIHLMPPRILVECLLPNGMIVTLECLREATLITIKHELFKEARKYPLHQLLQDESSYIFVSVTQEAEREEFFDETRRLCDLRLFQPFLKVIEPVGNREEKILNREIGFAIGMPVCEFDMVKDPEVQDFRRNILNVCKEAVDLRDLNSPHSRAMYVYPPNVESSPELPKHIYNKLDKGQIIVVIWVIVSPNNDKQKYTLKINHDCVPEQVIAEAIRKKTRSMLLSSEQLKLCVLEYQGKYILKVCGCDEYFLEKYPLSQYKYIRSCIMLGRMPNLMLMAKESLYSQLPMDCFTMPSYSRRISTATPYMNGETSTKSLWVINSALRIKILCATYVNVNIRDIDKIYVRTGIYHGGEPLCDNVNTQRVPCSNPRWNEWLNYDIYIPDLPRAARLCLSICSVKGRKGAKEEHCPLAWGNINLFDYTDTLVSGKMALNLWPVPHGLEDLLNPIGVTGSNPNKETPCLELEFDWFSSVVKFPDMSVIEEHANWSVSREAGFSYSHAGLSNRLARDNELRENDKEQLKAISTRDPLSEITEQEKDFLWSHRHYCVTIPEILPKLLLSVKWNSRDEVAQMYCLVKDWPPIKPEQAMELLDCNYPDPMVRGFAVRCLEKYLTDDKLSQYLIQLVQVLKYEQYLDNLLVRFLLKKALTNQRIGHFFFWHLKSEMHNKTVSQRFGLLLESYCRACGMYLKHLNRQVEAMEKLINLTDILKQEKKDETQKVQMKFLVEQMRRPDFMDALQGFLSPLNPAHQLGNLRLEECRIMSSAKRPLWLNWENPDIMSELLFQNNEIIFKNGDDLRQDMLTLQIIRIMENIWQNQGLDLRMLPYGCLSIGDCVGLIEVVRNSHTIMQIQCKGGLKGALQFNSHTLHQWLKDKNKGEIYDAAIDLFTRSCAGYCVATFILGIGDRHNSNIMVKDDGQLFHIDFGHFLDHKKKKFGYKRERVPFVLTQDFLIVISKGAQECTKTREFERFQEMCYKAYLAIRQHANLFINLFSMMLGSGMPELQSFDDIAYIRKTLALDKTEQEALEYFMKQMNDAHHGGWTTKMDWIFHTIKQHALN
Sequence of Mitogen-activated protein kinase 11 (Homo sapiens) (Q15759 whole entry): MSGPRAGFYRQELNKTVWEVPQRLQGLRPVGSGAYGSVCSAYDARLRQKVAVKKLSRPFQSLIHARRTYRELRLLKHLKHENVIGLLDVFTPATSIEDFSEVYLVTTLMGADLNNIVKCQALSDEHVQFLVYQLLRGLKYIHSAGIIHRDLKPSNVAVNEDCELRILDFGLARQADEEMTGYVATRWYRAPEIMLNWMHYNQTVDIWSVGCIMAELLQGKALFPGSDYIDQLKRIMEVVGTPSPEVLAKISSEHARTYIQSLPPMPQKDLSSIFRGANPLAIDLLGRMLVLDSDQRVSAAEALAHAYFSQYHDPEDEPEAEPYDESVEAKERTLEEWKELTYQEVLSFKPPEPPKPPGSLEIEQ
Sequence of Mitogen-activated protein kinase 3 (Homo sapiens) (P27361 whole entry): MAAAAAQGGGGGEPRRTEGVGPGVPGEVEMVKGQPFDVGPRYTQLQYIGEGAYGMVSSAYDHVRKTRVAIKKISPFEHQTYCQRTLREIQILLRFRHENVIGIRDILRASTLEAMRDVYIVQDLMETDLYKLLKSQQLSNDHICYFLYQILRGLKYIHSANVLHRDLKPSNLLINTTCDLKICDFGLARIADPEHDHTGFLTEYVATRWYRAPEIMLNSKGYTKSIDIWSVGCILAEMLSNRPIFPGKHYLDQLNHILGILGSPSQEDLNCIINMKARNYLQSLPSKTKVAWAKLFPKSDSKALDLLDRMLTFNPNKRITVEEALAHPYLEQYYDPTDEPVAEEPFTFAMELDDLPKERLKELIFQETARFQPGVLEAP
Sequence of SRSF protein kinase 3 (Homo sapiens) (Q9UPE1 whole entry): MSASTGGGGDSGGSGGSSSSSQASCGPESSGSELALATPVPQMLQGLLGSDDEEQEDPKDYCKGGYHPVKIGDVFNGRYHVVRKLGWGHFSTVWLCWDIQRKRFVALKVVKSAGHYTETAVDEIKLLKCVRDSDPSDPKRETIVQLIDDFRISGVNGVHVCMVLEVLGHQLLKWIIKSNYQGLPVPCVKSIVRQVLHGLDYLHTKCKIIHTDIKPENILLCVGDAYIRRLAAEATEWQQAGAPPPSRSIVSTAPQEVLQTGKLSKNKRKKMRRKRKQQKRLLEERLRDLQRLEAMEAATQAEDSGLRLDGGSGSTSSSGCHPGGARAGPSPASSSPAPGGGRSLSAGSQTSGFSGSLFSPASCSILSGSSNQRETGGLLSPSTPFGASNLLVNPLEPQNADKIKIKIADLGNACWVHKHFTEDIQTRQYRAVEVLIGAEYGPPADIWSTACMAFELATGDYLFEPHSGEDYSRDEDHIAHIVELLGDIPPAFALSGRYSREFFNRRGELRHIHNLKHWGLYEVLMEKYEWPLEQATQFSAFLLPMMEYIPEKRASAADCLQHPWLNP
Sequence of Phosphatidylinositol 4-kinase beta (Homo sapiens) (Q9UBF8 2-816 limits assumed): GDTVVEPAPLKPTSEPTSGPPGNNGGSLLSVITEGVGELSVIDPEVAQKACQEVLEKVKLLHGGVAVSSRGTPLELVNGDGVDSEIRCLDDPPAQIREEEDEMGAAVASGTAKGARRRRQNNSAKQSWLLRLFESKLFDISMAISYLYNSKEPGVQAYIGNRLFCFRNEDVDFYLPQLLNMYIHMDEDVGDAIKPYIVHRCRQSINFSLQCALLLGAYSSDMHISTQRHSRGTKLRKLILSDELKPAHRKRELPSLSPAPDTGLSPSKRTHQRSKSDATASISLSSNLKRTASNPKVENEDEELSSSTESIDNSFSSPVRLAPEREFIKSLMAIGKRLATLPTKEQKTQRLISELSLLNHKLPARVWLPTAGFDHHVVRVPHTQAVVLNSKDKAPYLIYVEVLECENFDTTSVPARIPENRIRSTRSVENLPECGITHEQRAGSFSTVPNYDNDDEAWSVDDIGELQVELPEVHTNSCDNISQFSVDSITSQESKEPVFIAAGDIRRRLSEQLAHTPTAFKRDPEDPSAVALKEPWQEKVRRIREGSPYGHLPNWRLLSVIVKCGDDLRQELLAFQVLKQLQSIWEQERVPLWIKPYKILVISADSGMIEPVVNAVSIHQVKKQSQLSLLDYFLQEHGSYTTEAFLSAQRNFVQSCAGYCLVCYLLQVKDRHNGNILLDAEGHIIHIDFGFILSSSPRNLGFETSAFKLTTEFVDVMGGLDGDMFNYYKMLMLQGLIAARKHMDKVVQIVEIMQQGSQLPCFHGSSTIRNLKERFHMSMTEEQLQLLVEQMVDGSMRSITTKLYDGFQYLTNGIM
Sequence of SRSF protein kinase 1 (Homo sapiens) (Q96SB4 whole entry): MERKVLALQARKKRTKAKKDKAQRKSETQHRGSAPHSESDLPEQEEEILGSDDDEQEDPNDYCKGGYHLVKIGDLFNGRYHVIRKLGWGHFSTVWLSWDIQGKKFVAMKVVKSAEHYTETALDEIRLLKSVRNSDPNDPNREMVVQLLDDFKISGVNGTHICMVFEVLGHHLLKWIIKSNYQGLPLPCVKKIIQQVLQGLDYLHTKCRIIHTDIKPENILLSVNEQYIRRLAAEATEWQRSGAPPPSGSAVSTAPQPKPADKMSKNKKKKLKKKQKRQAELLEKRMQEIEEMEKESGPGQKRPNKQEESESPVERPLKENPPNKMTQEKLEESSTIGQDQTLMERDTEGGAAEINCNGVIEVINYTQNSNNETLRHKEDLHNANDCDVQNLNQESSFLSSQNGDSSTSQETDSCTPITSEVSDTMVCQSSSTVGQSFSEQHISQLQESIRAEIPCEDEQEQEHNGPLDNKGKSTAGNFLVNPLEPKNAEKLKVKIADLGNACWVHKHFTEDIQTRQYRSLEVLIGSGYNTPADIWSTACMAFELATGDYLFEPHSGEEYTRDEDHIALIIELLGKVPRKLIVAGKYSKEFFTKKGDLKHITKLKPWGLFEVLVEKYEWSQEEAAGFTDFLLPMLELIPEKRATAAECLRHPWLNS
Sequence of Sphingosine kinase 1 (Homo sapiens) (Q9NYA1 whole entry): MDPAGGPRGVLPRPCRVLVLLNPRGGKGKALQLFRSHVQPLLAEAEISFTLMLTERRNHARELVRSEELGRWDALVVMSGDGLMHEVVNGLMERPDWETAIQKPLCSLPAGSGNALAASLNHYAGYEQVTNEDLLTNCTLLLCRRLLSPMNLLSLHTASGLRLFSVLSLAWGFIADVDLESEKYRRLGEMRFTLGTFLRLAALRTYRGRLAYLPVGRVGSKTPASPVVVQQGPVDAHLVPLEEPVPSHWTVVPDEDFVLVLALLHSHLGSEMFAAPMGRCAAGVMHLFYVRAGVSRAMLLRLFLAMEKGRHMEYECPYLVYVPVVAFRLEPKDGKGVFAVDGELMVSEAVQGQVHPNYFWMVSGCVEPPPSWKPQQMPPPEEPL
Sequence of Mitogen-activated protein kinase 14 (Homo sapiens) (Q16539 whole entry): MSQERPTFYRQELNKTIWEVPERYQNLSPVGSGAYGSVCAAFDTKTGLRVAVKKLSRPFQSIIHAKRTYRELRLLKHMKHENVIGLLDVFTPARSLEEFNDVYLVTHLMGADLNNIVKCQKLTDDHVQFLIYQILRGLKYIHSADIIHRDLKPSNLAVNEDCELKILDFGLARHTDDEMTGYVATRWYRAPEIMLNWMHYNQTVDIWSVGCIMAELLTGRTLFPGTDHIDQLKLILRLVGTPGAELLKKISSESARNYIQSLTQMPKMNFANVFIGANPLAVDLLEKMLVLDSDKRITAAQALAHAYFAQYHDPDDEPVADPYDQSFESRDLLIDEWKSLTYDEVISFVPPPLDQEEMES

`COc1cc(C)c(N(C)C(=O)CN(C)C)cc1Nc1nc(Nc2cccc(F)c2C(N)=O)c2cc[nH]c2n1`: the inhibition in [1] was 2.25%; in experiment [2], 1.68%; in experiment [3], 1.28%; in experiment [4], -0.82%; in experiment [5] it was 3.91%; in [6], 2.56%. The inhibition in experiment [7] was 0.98%; in experiment [8] it was 1%; in experiment [9], 1.9%; in [10], 0.25%; in [11] it was 1.09%; in [12] it was -1.96%. In addition, the inhibition in experiment [13] is -3.38%; in experiment [14], 0.08%; in experiment [15] it was -0.5%; in [16], 0.21%; in experiment [17] it was 1.56%; in experiment [18], 3.54%. For the same compound, the results for the inhibition in [19] and in [20] were 0.7% and 0.03%, respectively.

Regarding `C[C@@H](Oc1cc(-n2cnc3ccc(OC4CCN(C)CC4)cc32)sc1C(N)=O)c1ccccc1Cl`, the inhibition in experiment [1] was 4.52%; in experiment [2], -2.03%; in [3], -0.98%; in [4], 9.29%; in experiment [5], 10.7%; in experiment [6], 2.89%. For the same compound, the inhibition in experiment [7] was 3.75%; in experiment [8] it was 4.78%; in experiment [9] it was 6.01%; in experiment [10], 4.13%; in experiment [11] it was 5.86%; in experiment [12], -2.69%. The inhibition in experiment [13] is -1.4%; in [14], 5.06%; in experiment [15], 19.7%; in [16], 9.45%; in experiment [17], 62.5%; in experiment [18], -3.18%. Further, the inhibition in [19] was 3.72%; in experiment [20], -2.98%.

On to `O=C1Nc2ccc(I)cc2C1=Cc1cc(Br)c(O)c(Br)c1`, for which the inhibition in [1] amounted to 96.8%; in [2] it was 3.61%; in experiment [3] it was 0.2%; in experiment [4], 5.09%; in [5] it was 8.57%; in [6] it was 1.97%. In addition, the inhibition in experiment [7] is 4.59%; in experiment [9], 4.77%; in experiment [10] it was 3.23%; in experiment [11], 6.31%; in experiment [12], -3.87%; in experiment [13], -2.51%. The inhibition was 6.08% in experiment [14]; 23.5% in [15]; -3.41% in [18]; 32.6% in experiment [19]; -1.83% in experiment [20].

As for `COc1ccc2cc(-c3c(-c4ccncc4)nc(-c4ccc([S+](C)[O-])cc4C)n3C)ccc2c1` (stereo unspecified), the inhibition was 0.97% in [1]; -0.41% in [2]; 0.96% in [3]; 8.81% in experiment [4]; 8.45% in [5]; -1.91% in [6]. Also, the inhibition was 9.09% in experiment [7]; 0.73% in experiment [8]; -0.19% in [9]; -2.44% in [10]; -0.09% in experiment [11]; -0.31% in [12]. The inhibition in experiment [13] is -0.89%; in [14], -2.02%; in experiment [15], -0.83%; in experiment [16] it was -2.38%; in [17], -1.78%; in experiment [18], 2.91%. For the same compound, the results for the inhibition in [19] and in experiment [20] were -0.88% and -0.09%, respectively.

As to `CCc1nccc2c1nc(-c1nonc1N)n2CC`, the inhibition in experiment [1] is 1.77%; in experiment [2] it was -1.38%; in [3], -1.65%; in experiment [4], 3.67%; in experiment [6], 2.18%; in [7] it was 1.56%. In addition, the inhibition was -1.2% in experiment [8]; 1.58% in [9]; -1.3% in experiment [10]; 3.91% in experiment [11]; -2.2% in [12]; -4.41% in experiment [13]. Besides, the inhibition is -0.95% in [14]; 1.38% in [15]; 1.47% in experiment [16]; 4.23% in experiment [17]; -3.69% in experiment [18]; 1.82% in [19]. Besides, the inhibition in [20] came to 0%.

With `O=C(Nc1n[nH]c2cc(-c3ccccc3)ccc12)C1CC1`, the inhibition is 4.97% in experiment [1]; -0.47% in experiment [2]; -0.2% in experiment [3]; 4.83% in experiment [4]; 11.2% in [5]; 4.66% in experiment [6]. The inhibition was 6.34% in experiment [7]; 3.31% in experiment [8]; 5.86% in [9]; 6.09% in experiment [10]; 3.52% in experiment [11]; -1.71% in experiment [12]. In addition, the inhibition in experiment [13] was -1.41%; in experiment [14], 2.18%; in [15], 4.34%; in experiment [16], 1.72%; in [17] it was 4.03%; in experiment [18] it was -5.9%. The inhibition in experiment [19] is 0.66%; in experiment [20] it was -0.8%.

As for `CCC(=O)Nc1ccc(C)c(-c2ccc(C(=O)NCC3CC3)cc2)c1`, the inhibition is 1.57% in experiment [1]; -1.41% in experiment [2]; -1.57% in experiment [3]; 20.1% in experiment [4]; 62.9% in experiment [5]; 6.54% in [6]. The inhibition in experiment [7] was 36.8%; in experiment [8] it was 3.68%; in [9], 3.22%; in experiment [10] it was 2.95%; in experiment [11], 4.44%; in experiment [12], -3.31%. For the same compound, the inhibition in [13] was -2.74%; in experiment [14], 2.7%; in experiment [15], 0.64%; in [16], 0.57%; in experiment [17], -0.59%; in experiment [18], -0.74%. Besides, the inhibition in experiment [19] was -0.15%; in experiment [20] it was -3.42%.
